# Laboratory results published in PubChem BioAssay AID434973 (Sanford-Burnham Center for Chemical Genomics, 2010).
# Screen size: about 330,000 compounds; about 4,900 (1.5%) were called active.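 Rule for the calls: active = inhibition above about 50% at the single test dose (limit read from the data); inactive = the rest.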 Only a selection was taken, and actives are over-represented in it overall.
# Molecular target: Sentrin-specific protease 7 (Homo sapiens) (UniProt Q9BQF6)
# Experiment: blockers of human SENP7 peptidase activity – biochemical, luminescence, uHTS, primary screen (AID 434973);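 note: plate controls were DMSO with enzyme for no effect and no enzyme buffer wells for full effect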
# Conditions: recombinant SENP7, Z-RLRGG-aminoluciferin luminescence, 40 min; at 5 µM; active compounds read high
row,SMILES,inhibition
1,COc1ccc(C(=O)NC2CCN(C(=O)Nc3ccc(F)cc3)CC2)cc1,-1.37% (inactive)
2,Cc1ccc(C)c(C(=O)N2CCC(n3nccc3NC(=O)C3CC3)CC2)c1,0.772% (inactive)
3,O=C(CCNS(=O)(=O)c1cccs1)N1CCN(c2ccc(F)cc2)CC1,-1.51% (inactive)
4,CC[C@]12c3[nH]c4cc(CCC(=O)N(C)C)ccc4c3CCN1C(=O)[C@@H](CC(=O)NCCCn1ccnc1)C[C@@H]2C(=O)N1CCN(C(=O)C2CC2)CC1,-1.68% (inactive)
5,O=C1C(=O)N(CCN2CCOCC2)C(c2cccc(Cl)c2)/C1=C(/O)c1ccc2c(c1)OCO2 (stereo not drawn),0% (inactive)
6,Nc1c(C(=O)c2cccs2)sc2nsc(SCCN3CCCCC3)c12,9.3% (inactive)
7,C/C(CC(=O)Nc1ccc(N(C)C)cc1)=N\NC(=O)c1ccccc1F,-1.56% (inactive)
8,O=C(CN1C(=O)c2ccc([N+](=O)[O-])cc2C1=O)Nc1nnc(C2CC2)s1,-1.7% (inactive)
9,O=C(Cc1ccccc1)NNS(=O)(=O)c1ccc([N+](=O)[O-])cc1,3.61% (inactive)
10,COc1cc(C#Cc2ccc3cc(CCCO)oc(=O)c3c2)cc(OC)c1,79.7% (active)
11,O=C(Oc1ccc([N+](=O)[O-])cc1)c1ccc2ccccc2n1,-9.28% (inactive)
12,O=C1/C(=C/c2cccs2)CCC1C1CCCC1 (stereo not drawn),70% (active)
13,Cc1ccc(SCC(=O)Nc2ncc(C)s2)cc1,-2.81% (inactive)
14,CC(=O)c1cccc(NC(=O)COc2ccc(S(=O)(=O)N3CCOCC3)cc2)c1,3.63% (inactive)
15,COc1ccc(C(=O)OCC(=O)c2cc(C)n(CC3CCCO3)c2C)cc1[N+](=O)[O-] (stereo not drawn),-9.42% (inactive)
16,c1ccc(-n2nc3ccccc3n2)cc1,1.86% (inactive)
17,Cc1ccn2cc(C(=O)NC3CCN(Cc4ccccc4)CC3)nc2c1,5.68% (inactive)
18,COc1ccc(/C=C2/S/C(=N/N=C3\CC4CCC3(C)C4(C)C)NC2=O)cc1 (stereo not drawn),-4.16% (inactive)
19,CCN1C[C@@H]2[C@@H]3C(=O)N(Cc4ccccc4)C(=O)[C@@H]3[C@](Cc3ccccc3)(C(=O)OC)N2C1=NC1CCCCC1,8.17% (inactive)
20,Oc1ccc(N=Nc2nccs2)c(O)c1,74.3% (active)
21,Cc1ccc(/C=N/NC(=O)C(NC(=O)c2ccccc2)c2n[nH]c(=O)c3ccccc23)cc1 (stereo not drawn),0.556% (inactive)

row,SMILES,inhibition
1,O=C(COC(=O)c1ccco1)Nc1ccc(Cl)cn1,4.97% (inactive)
2,NC(=O)Cc1nc2scc(-c3ccc(Cl)cc3)c2c(=O)[nH]1,-2.34% (inactive)
3,CSCCC1NC2(C(=O)Nc3ccc(Cl)cc32)[C@@H]2C(=O)N(C3CCCC3)C(=O)[C@H]12 (stereo partly drawn),10.2% (inactive)
4,O=C(/C=C/c1ccc2c(c1)OCO2)NCc1cn2cc(Cl)ccc2n1,0.536% (inactive)
5,CCC1(CC)NC(=O)N(CC(=O)OCC(=O)Nc2ccc(C(F)(F)F)cc2)C1=O,-0.704% (inactive)
6,CCN(CC)CCCNC(=O)COc1ccc2oc3c(c2c1)CCCC3,3.16% (inactive)
7,Cc1[nH]n(C(N)=S)c(=O)c1N=Nc1ccc(Cl)cc1Cl,51.8% (active)
8,CC1CC(C)CN(CCC(=O)Nc2ccc3c(c2)CCC3)C1 (stereo not drawn),5.5% (inactive)
9,CCOc1ccc(C(=O)NCC(=O)N2CCCCCCC2)cc1OCC,6.97% (inactive)
10,Cc1nc(N2CCCCC2)sc1C=O,11.3% (inactive)
11,NC1=NN(c2cccc(C(=O)O)c2)C(=O)C1,5.47% (inactive)
12,O=C(Nc1cccc([N+](=O)[O-])c1)c1ccc2c(c1)OCO2,66.9% (active)
13,Cc1cnc(NC(=O)C2CCCC2)s1,0.0964% (inactive)
14,CCNc1nc(N)nc(Oc2ccc(OCC)nn2)n1,73.1% (active)
15,COc1ccc([N+](=O)[O-])cc1-c1nc2ccccc2nc1-c1ccccc1,-0.763% (inactive)
16,Cc1ccc(OCc2nc3ccccc3n2C)cc1,59.7% (active)
17,COc1ccc(C(C)NC(=O)C2CCCC2)cc1 (stereo not drawn),1.04% (inactive)
18,CS(=O)(=O)N1CCCC(C(=O)N2CCOCC2)C1 (stereo not drawn),-2.39% (inactive)
19,N#Cc1ccc(OCc2nnc(-c3ccc([N+](=O)[O-])cc3)o2)cc1,-0.787% (inactive)
20,Cc1cccc(C(=O)N[C@H](C(=O)NCc2cccs2)C(C)C)c1,2.96% (inactive)
21,COc1ccc(C(=O)Nc2ccccc2C(=O)N/N=C/c2ccccc2OC)cc1,64.8% (active)

row,SMILES,inhibition
1,COc1cc(SC)ccc1C(=O)N(Cc1ccccc1)c1ccccc1,-1.54% (inactive)
2,Cc1ccn2c(=O)c(C(=O)NCCC3=CCCCC3)c(O)nc2c1,9.74% (inactive)
3,COc1ccc(CN2CCOC2=O)cc1OC,0.943% (inactive)
4,O=C(NCc1cccnc1)c1cccnc1Sc1ccc(Cl)cc1,2.66% (inactive)
5,c1c2c(cc3sc(N4CCCCC4)nc13)OCCO2,97.8% (active)
6,COC(=O)c1cc(NC(=O)CN2CCN(C(C)=O)CC2)cc(C(=O)OC)c1,11.3% (inactive)
7,CC(C)COC(=O)n1c(=O)oc2ccc(S(=O)(=O)N3CCCCC3)cc21,-5.94% (inactive)
8,CC(C)c1c(O)nc(SCCOc2ccc(Cl)cc2)[nH]c1=O,8.54% (inactive)
9,COCC(C)n1c(SCC(=O)NC2CCCCC2C)nc2ccccc2c1=O (stereo not drawn),-6.63% (inactive)
10,COc1ccc(/C=N/OCC(=O)N(Cc2ccccc2)c2ccccc2C(=O)O)cc1,6.96% (inactive)
11,Cc1cccc(C(=O)OCC(=O)Nc2ccc(F)cc2)c1,-5.6% (inactive)
12,COc1ccc(-c2cc3ccc(OCc4nn[nH]n4)cc3oc2=O)cc1,51% (active)
13,CC(C)c1c(C(=O)N/N=C/c2ccc(-c3ccccc3)cc2)nnn1-c1nonc1N,0.606% (inactive)
14,Cc1ccn(C(CC(=O)c2ccc(Br)cc2)C(=O)O)n1 (stereo not drawn),4.97% (inactive)
15,Cc1ccc(-c2ccc(/C=C(\C#N)C(N)=S)o2)c([N+](=O)[O-])c1,2.25% (inactive)
16,CC(C)(C)c1ccc(/C=C/C(=O)NC2CCS(=O)(=O)C2)cc1 (stereo not drawn),5.24% (inactive)
17,O=C(COc1nc2ccccc2nc1N1CCOCC1)NCC(F)(F)F,-5.55% (inactive)
18,CCC1C/C(=C/c2cccs2)C(=O)/C(=C/c2cccs2)C1 (stereo not drawn),1.12% (inactive)
19,CCNC(=O)CC1C(=O)N(c2ccc(F)cc2)C(=O)N1CCc1sccc1C (stereo not drawn),7.13% (inactive)
20,COc1ccccc1N=Cc1c(O)c2ccccc2oc1=O,88% (active)
21,CCOC(=O)c1cccnc1NC(=O)c1ccncc1,-6.19% (inactive)
